From PubChem
Hits are enriched below; roughly 19% of the tested compounds scored in any of these assays.
Pf growth 96h: P. falciparum growth inhibition at 96 hour, primary screen for plastid delayed-death inhibitors; 320,000 compounds, 6.9% hits; Potency, µM (titrated, usually from 28.7 µM), without a hit: at the top dose activity change, negative = inhibition, most hits filed as inhibitors; AID 504834; P. falciparum luciferase reporter growth, 96 h; note: potency is the fitted concentration of half-maximal effect; % is set by controls: 0 for no effect and ±100 for the full control effect
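Plates of compound plus infected erythrocytes (2% hematocrit, 0.05% parasitemia final) incubate 96 hours, 37 C, 5% CO2. Detection reagent added; reduced luminescence from the parasites' luciferase reporter flags inhibition.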
CHX counter: counter-screen for Shiga toxin inhibitors: cycloheximide protein synthesis inhibition; cell reporter, cycloheximide protein synthesis inhibition counterscreen; max response, %; 300,000 compounds, 12% hits; in the data active = max response mostly above about 13%, no sharp cut-off; inactive = mostly below about 14%; note: read at 38.3 µM for the half of the compounds with a filed dose; 0% is about no effect
Shiga toxin inh: blocks Shiga toxin action in Vero cells; Vero cells, Shiga toxin protein synthesis inhibition reporter; inhibition, % at 38.7 µM; 290,000 compounds, 9.2% hits; AID 2315; in the data active = inhibition mostly above about 28%, no sharp cut-off; inactive = mostly below about 43%; note: 0% is about no effect
Pf growth 48h: P. falciparum growth inhibition at 48 hours (one generation) | Potency, µM (titrated, usually from 28.7 µM), for inactives: top-dose activity change, negative = inhibition, actives largely listed as inhibitors | 310,000 compounds, 5.9% hits | P. falciparum luciferase growth in erythrocytes, 48 h; note: potency is the fitted concentration of half-maximal effect; % is set by controls: 0 for no effect and ±100 for the full control effect
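In quantitative HTS format, infected erythrocytes bearing luciferase-reporter parasites were treated for a single generation at 37 C. Luminescence after adding detection reagent served as the growth measure.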
AMA1 RON2 block: AMA1-RON2 (P. falciparum) interaction inhibition; AlphaScreen AMA1-biotinylated RON2 peptide binding; Potency, µM (highest dose often 58.2 µM), inactives show at the highest dose activity change, negative = inhibition, usual class: inhibitors; 360,000 compounds, 0.2% hits; AID 720542;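 note: potency is the fitted concentration of half-maximal effect; 0% = vehicle wells and -100% = peptide control; nearly all actives have a fitted effect of over 45% in size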
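AMA1 (3D7) with his tag at 25 nM final met compounds first, then biotinylated RON2 peptide at 25 nM; detection used donor plus acceptor beads, 10 µg/mL apiece, read by AlphaScreen after 30 min at room temperature.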
SARS PLpro yeast: inhibitors of SARS-CoV papain-like protease in yeast. Potency, µM (highest dose often 32.9 µM), for inactives: at the top dose activity, positive = growth rescue, most hits filed as activators. AID 485353. 330,000 compounds, 0.19% hits. S. cerevisiae expressing SARS-CoV PLpro, growth rescue; calls by dose curve; note: potency is the fitted concentration of half-maximal effect; 0% is about no effect; nearly all actives have a fitted effect of over 55% in size
Active calls of the source: *; ? = inconclusive; . = not tested or not shown; [ ] = another dose, or the depositor's remark. Unless noted, calls come from the whole dose curve; as a rule, active = well fitted curve in the direction sought with a large enough effect; inconclusive = small, poorly fitted or top-dose-only effect, or another doubt; inactive = no such curve, though single readings can be large; an effect the other way counts as inactive or inconclusive.

SMILES	Pf growth 96h	CHX counter	Shiga toxin inh	Pf growth 48h	AMA1 RON2 block	SARS PLpro yeast
O=C(O)c1[nH]c2ccccc2c1C=NCc1ccccc1Cl	-27.3%	-5.7	-7.9	23.3%	12.1%	0.3%
CCOc1cccc(OCCOCCN(C)Cc2ccccc2)c1	-17.8%	-1.1	-7.0	1.2%	0.0%	-1.2%
CN1CCN(Cc2nc3ccccc3c(=O)n2Cc2nc(-c3cccc([N+](=O)[O-])c3)cs2)CC1	2.33µM*	15.2	-6.5	?	-23.8%	-6.7%
CN(Cc1nnc(-c2ccc(F)cc2)o1)c1ccccc1	23.5%	32.3*	71.2*	4.8%	-0.7%	-3.0%
CCOC(=O)C1=C(C)NC(=O)NC1c1ccc(OC(=O)c2ccco2)cc1 (centres undefined)	7.38µM*	-3.4	-8.2	9.7%	2.5%	-16.9%
CCCCN(Cc1ccco1)C(=O)Cn1ncc2c(=O)oc3ccc(C)cc3c21	?	-3.7	-5.4	.	1.5%	-2.9%
Cn1c(CN2CCCC2)nc2cc(NC(=O)COc3ccc([N+](=O)[O-])cc3)ccc21	?	-3.7	-8.0	13.1µM*	2.9%	-34.5%
CSc1nc2ccc(NC(=O)c3ccccn3)cc2s1	69.9%	37.8*	104.8*	69.1%	0.6%	6.5%
COc1ccc(-c2cn3ccccc3n2)cc1OC	22.0%	27.1*	78.0*	158.3%	-0.3%	-11.5%
CN(CC(=O)NCCN1CCN(Cc2ccccc2)CC1)S(=O)(=O)c1cccc2nsnc12	0.6%	-1.4	15.5	?	2.0%	1.0%
COc1ccc2c(c1)C(C)=CC(C)(C)N2C(=O)CSc1nnc(-c2ccc(C)cc2)o1	-1.8%	1.1	-8.1	9.28µM*	-9.8%	-14.9%
C#CCN(C[C@H]1[C@H](OC(=O)NCc2ccccc2F)[C@H](OC(=O)NCc2ccccc2F)C[C@H]2C(=O)N(c3ccccc3)C(=O)[C@@H]12)S(=O)(=O)c1ccc(C)cc1	.	.	.	.	4.9%	.
CC(C)Oc1ccc(F)cc1-c1cc(C(=O)Nc2ccc(C(C)(C)C)cc2)[nH]n1	.	.	.	.	-3.1%	.
CC(NC(=O)c1cc(-c2ccc(Br)cc2)on1)c1ccccc1 (centres undefined)	1.6%	-1.2	4.7	22.9%	-3.8%	2.5%
CCCCC(=O)N/N=C/c1ccc(Sc2cccc3cccnc23)o1	4.15µM*	38.8*	31.1	0.0%	-2.0%	2.8%
CCC(=O)Nc1ccc(C(=O)CSc2nc3ccc(C)cc3[nH]2)cc1	26.7%	19.0*	4.1	22.0%	-4.5%	16.1%
O=C(OCC(=O)N1CCOCC1)c1cc(F)c(F)cc1Cl	25.6%	-3.4	1.4	17.0%	-2.6%	0.6%
O=C(NN1CCCCCC1)c1ccccc1F	.	.	.	.	2.3%	.
CC(C)Cc1nc(N2CCN(C(=O)C(C)C)CC2)c(C#N)c2c1CCC2	?	54.2*	47.8	151.2%	-16.8%	-1.2%
COc1cccc(C(=O)Nc2sc3c(c2C#N)CCN(C(C)=O)C3)c1	12.3%	25.2*	47.1	43.5%	3.4%	-1.5%
CC(C)Cc1cc(C(=O)Nc2ccc(Br)cc2)no1	148.9%	35.5*	68.7	110.3%	-0.3%	-1.7%
Cc1ccc2cc(CN(CC3CCCO3)S(=O)(=O)c3ccccc3)c3nnnn3c2c1 (centres undefined)	-62.1%	11.5	29.9	?	-5.8%	16.1%
Cn1cc(Cl)c(-c2n[nH]c(=S)n2-c2ccccc2)n1	-20.4%	-2.4	20.0	4.7%	1.6%	-3.9%
O=C(CC1SC(=Nc2ccccc2)N(CCc2ccccn2)C1=O)Nc1ccc(F)cc1 (centres undefined)	4.65µM*	10.0	-5.2	?	16.9%	-11.0%
O=C(NC1CCN(Cc2ccc(Cl)cc2)CC1)c1cn(-c2ccccc2)nc1-c1cccnc1	?	.	.	1.85µM*	-3.5%	-1.5%
SMILES	Pf growth 96h	CHX counter	Shiga toxin inh	Pf growth 48h	AMA1 RON2 block	SARS PLpro yeast
N=C1S/C(=C\c2ccco2)C(=O)N1c1nccs1	?	33.6*	59.3*	?	54.4%	-10.3%
CC1(C(=O)NS(=O)(=O)c2ccccc2)CCN1C(=O)CCc1ccccc1 (centres undefined)	.	.	.	.	11.9%	.
COc1ccc2ccccc2c1-c1sc(Nc2ccccc2)n[n+]1-c1ccc(F)cc1	?	-2.4	-6.6	?	-20.7%	0.3%
N#CC(C(=S)Nc1ccccc1)c1nc2ccccc2[nH]1 (centres undefined)	4.65µM*	18.7*	24.7	?	88.8%	-1.7%
Cn1c(-c2ccc(Br)o2)nc2ccccc21	244.2%	28.8*	56.3	177.6%	-10.0%	-6.2%
O=C(Nc1nnc(SCc2ccc(F)cc2)s1)C1Cc2ccccc2CN1C(=O)c1ccco1 (centres undefined)	-8.1%	9.5	3.6	-20.9%	58.4%	-1.0%
O=C(CN(Cc1ccco1)C(=O)c1ccc(F)cc1)Nc1ccccc1Br	.	.	.	.	-3.5%	-4.3%
Cc1cccc(N/N=C/c2ccccc2O)c1	?	100.7*	98.1*	?	14.9%	-38.7%
Cc1ccc2c(c1)C(c1ccccc1)N(C(=O)c1ccc3c(c1)OCO3)CC(=O)N2 (centres undefined)	?	-5.2	9.3	?	20.1%	-0.3%
Nc1cc(N)nc(SCCOc2ccccc2)n1	160.6%	36.0*	55.4*	136.4%	-7.0%	-33.6%
CCCn1c(=N)c(S(=O)(=O)c2ccccc2)cc2c(=O)n3cccc(C)c3nc21	-2.0%	0.8	-7.8	40.6%	-4.4%	1.3%
CC1CC(C)CN(S(=O)(=O)c2ccc3oc(=O)ccc3c2)C1 (centres undefined)	18.3%	-1.8	-9.9	-8.2%	1.3%	-1.7%
Cc1ccccc1-n1c(O)c(/C=N/NC(=O)c2ccccc2O)c(=O)[nH]c1=S	22.9%	46.5*	76.0*	8.6%	25.3%	10.9%
O=C(CCS(=O)(=O)c1ccccc1)Nc1ccc(Cl)cn1	7.0%	24.1*	61.0*	27.2%	4.9%	1.6%
CCCCCCSc1nc(O)c(C2OC(=O)c3c2ccc(OC)c3OC)c(=O)n1-c1ccccc1 (centres undefined)	-24.3%	-3.3	-9.9	.	-1.5%	3.1%
CCCNc1nc2nc3ccccn3c(=O)c2cc1C(=O)NCCN1CCOCC1	10.8%	-4.6	-3.8	14.7µM*	14.3%	0.7%
N=c1c(C(=O)NCc2ccc(F)cc2)cc2c(=O)n3ccccc3nc2n1CC1CCCO1 (centres undefined)	0.9%[5.75 µM]	-3.4	-16.8	11.7µM*	-15.0%	0.6%
O=C(CCc1ccccc1)c1nnc(-c2ccccc2)o1	25.1%	30.4*	42.0	42.3%	40.4%	-1.1%
O=C(Nc1ccc(C(=O)N2CCCC2)cc1)c1ccccc1Br	-6.6%	10.6*	35.2	27.5%	-9.9%	1.3%
C=CC1=C(C(=O)O)N2C(=O)[C@@H](NC(=O)C(N=O)c3csc(N)n3)[C@H]2SC1 (some centres undefined)	2.0%	3.4	-3.5	-10.7%	.	.
